Compound activity deposited in PubChem by National Center for Advancing Translational Sciences (NCATS).
GALC G270D act = galactocerebrosidase G270D activity enhancement, cell-based; Potency, µM (top dose mostly 57.5 µM), hits mostly activators; hit rate 0.1% among 45,000; 145M-Twi-hGALC-G270D cells (Twitcher mouse brain line with human GALC G270D), HMU-beta-Gal fluorescence, 48 h; note: potency is the fitted concentration of half-maximal effect; 0% is about no effect; nearly all actives have a fitted effect of over 65% in size
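Fluorogenic HMU-b-Gal hydrolysis (0.1 mM final, pH 5.2 citrate-phosphate with 1 mg/mL sodium taurocholate; carbonate stop buffer) measures mutant GALC activity after compound treatment of live 145M-Twi Twitcher brain cells stably carrying human GALC-G270D, with wild-type GALC line alongside; activation sought.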
B2AR arrestin ag = beta-arrestin recruitment by human beta2-adrenergic receptor ligands; HTLA Tango cells, beta-arrestin recruitment, luciferase luminescence, 18 h; Potency, µM (titrated, usually from 46.1 µM), usual class: activators; 44,000 tested, under 10 active; AID 1347077;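 note: potency is the fitted concentration of half-maximal effect; 0% = DMSO and full agonism = EC100 isoproterenol or metaproterenol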
Target sequence (P07550 whole entry, looked up): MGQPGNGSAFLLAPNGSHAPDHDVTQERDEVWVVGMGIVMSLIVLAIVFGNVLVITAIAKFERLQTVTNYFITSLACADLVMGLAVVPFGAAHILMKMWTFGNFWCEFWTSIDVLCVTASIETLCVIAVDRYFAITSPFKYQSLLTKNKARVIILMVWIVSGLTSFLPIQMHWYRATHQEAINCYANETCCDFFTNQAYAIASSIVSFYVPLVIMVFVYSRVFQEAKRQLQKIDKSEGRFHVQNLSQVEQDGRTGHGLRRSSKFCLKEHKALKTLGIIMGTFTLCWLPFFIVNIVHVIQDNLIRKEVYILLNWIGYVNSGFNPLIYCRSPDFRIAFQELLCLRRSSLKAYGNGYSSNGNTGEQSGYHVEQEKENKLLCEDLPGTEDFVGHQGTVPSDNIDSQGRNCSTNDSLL
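Tango cells expressing recombinant beta2-AR and beta-arrestin were treated with compounds (up to 46 microM titration) in DMEM with 1% FBS for 18 hr at 37 degrees C. Beta-arrestin recruitment drove tTA-dependent luciferase, read by luminescence; curves were fitted and classed.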
DRV1 agonist = GPR32 (DRV1) agonism, beta-arrestin recruitment. hit rate 2.5% among 48,000. CHO-K1 GPR32 beta-arrestin PathHunter luminescence, 90 min; zero percent set by DMSO-only wells. activation, % at 76.9 µM. O75388;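 active = activation of at least 60% and not above a set upper limit, about 1 call in 100 departs from these limits; inconclusive = activation of 40% to 60%, or above that upper limit; inactive = activation under 40%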; note: 0% is about no effect
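PathHunter beta-arrestin recruitment in CHO-K1 cells stably expressing ProLink-tagged GPR32. Cells were exposed to compound for 90 min at 37 C, then chemiluminescence was read after 1 h detection at ambient temperature; DMSO served as basal control.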
PTAP-TSG101 blk = TSG101-PTAP interaction inhibition, HIV-1 budding | 44,000 tested, under 10 active | Potency, µM (titrated, usually from 115 µM), most hits filed as inhibitors | Fluorescence polarization, FITC-PTAP peptide/Tsg101, 20 min | Q99816; note: potency is the fitted concentration of half-maximal effect; 0% is about no effect
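Fluorescence polarization binding of Tsg101 binding domain (10 uM final) to FITC-labeled PTAP-motif peptide (50 nM final) in HEPES pH 7.5/NaCl/Tween 20/EDTA/TCEP buffer; 20 min at r.t. Actives by curve class, <25 µM, efficacy <60% inhibition.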
* marks the source's active call; other numbers are inactive results; [ ] = dose if it differs, or a comment. This is a sample that favours compounds with a hit; in the whole collection about 2.9% have one here. Unless noted, calls come from the whole dose curve; as a rule, active = well fitted curve in the direction sought with a large enough effect; inconclusive = small, poorly fitted or top-dose-only effect, or another doubt; inactive = no such curve, though single readings can be large; an effect the other way counts as inactive or inconclusive.

`COC(=O)c1ccc(NC(=O)C2CCN(C(=O)c3ccc(F)cc3)CC2)cc1` gave GALC G270D act inactive, B2AR arrestin ag inactive, DRV1 agonist 61* and PTAP-TSG101 blk inactive.
For Cc1ccc(C)c(N(C)C(=O)Cc2c(C(=O)O)[nH]c3ccc(Cl)cc23)c1 the results were GALC G270D act inactive, B2AR arrestin ag inactive, DRV1 agonist 70* and PTAP-TSG101 blk inactive.
For CCOc1ccc(NS(=O)(=O)c2ccc3[nH]cc(C(=O)NCc4ccccc4)c(=O)c3c2)cc1 the results were GALC G270D act inactive, B2AR arrestin ag inactive, DRV1 agonist inconclusive and PTAP-TSG101 blk inactive.
Screening CCc1ccc(NS(=O)(=O)c2ccc3[nH]cc(C(=O)NC4CCCC4)c(=O)c3c2)cc1 returned GALC G270D act inactive, B2AR arrestin ag inactive, DRV1 agonist inconclusive and PTAP-TSG101 blk inactive.
Cc1ccc(-c2nc3scc(CCNS(=O)(=O)c4ccc(Oc5ccccc5)cc4)n3n2)cc1 was read as GALC G270D act inactive, B2AR arrestin ag inactive, DRV1 agonist -5 and PTAP-TSG101 blk inactive.
Screening CCOc1ccc2nc(C)cc(Nc3ccccc3OCC)c2c1 returned GALC G270D act inactive, B2AR arrestin ag inactive, DRV1 agonist 90* and PTAP-TSG101 blk inactive.
Screening Cc1cccc(NC(=O)CSc2nc3ccc(NC(=O)c4ccccc4)cc3s2)c1 returned GALC G270D act inactive, B2AR arrestin ag inactive, DRV1 agonist 60* and PTAP-TSG101 blk inactive.
For CCOc1ccc(NS(=O)(=O)c2ccc3[nH]cc(C(=O)NCc4ccco4)c(=O)c3c2)cc1 the results were GALC G270D act inactive, B2AR arrestin ag inactive, DRV1 agonist 67* and PTAP-TSG101 blk inactive.
Screening Cc1cccc(N2CCN(C(=O)c3ccc4c(c3)N(Cc3ccccc3)C(=O)c3ccccc3S4(=O)=O)CC2C)c1 (centres undefined) returned GALC G270D act inactive, B2AR arrestin ag inactive, DRV1 agonist -64 and PTAP-TSG101 blk inactive.
Screening CC(=O)c1ccc(NS(=O)(=O)c2ccc3[nH]c4c(c3c2)CCCC4)cc1 returned GALC G270D act inactive, B2AR arrestin ag inactive, DRV1 agonist 20 and PTAP-TSG101 blk inactive.
O[C@@H](COc1cccc2ncccc12)CN1CCN(C2c3ccccc3[C@@H]3[C@H](c4ccccc42)C3(F)F)CC1 (some centres undefined) was read as GALC G270D act inactive and DRV1 agonist 8.
For C#CC1(O)CC[C@H]2[C@@H]3CCC4=CCCC[C@@H]4[C@H]3CC[C@@]21C (some centres undefined) the results were GALC G270D act inactive and DRV1 agonist 105*.
Cc1ccc(NC(=O)Nc2cccc(C)n2)cc1 was read as GALC G270D act inactive, B2AR arrestin ag inactive, DRV1 agonist 65* and PTAP-TSG101 blk inactive.
`CCN(c1ccccc1)S(=O)(=O)c1ccc2[nH]cc(C(=O)NCc3ccc(C)cc3)c(=O)c2c1` gave GALC G270D act inactive, B2AR arrestin ag inactive, DRV1 agonist 63* and PTAP-TSG101 blk inactive.
CCCCN(CCCC)C(C(N)=O)c1ccc(OC)cc1 (centres undefined) was read as GALC G270D act inactive and DRV1 agonist -5.
`Cc1ccccc1-c1nc2scc(CCNS(=O)(=O)c3ccccc3)n2n1` gave GALC G270D act inactive, B2AR arrestin ag inactive, DRV1 agonist 75* and PTAP-TSG101 blk inactive.
For CCCN(CCC)S(=O)(=O)c1ccc(C(=O)Nc2cccc(-c3nc4ccccc4[nH]3)c2)cc1 the results were GALC G270D act inactive, B2AR arrestin ag inactive, DRV1 agonist -13 and PTAP-TSG101 blk inactive.
`CC(C)Nc1ccc(-c2nc(-c3ccncc3)no2)cc1[N+](=O)[O-]` gave GALC G270D act inactive, B2AR arrestin ag inactive, DRV1 agonist -6 and PTAP-TSG101 blk inactive.
For Cc1nc(-c2ccc(S(=O)(=O)NCc3ccc(F)cc3)cc2)co1 the results were GALC G270D act inactive, B2AR arrestin ag inactive, DRV1 agonist inconclusive and PTAP-TSG101 blk inactive.
Screening Cc1ccccc1-c1nc(CS(=O)(=O)CC(=O)NCCCc2ccccc2)c(C)o1 returned GALC G270D act inactive, B2AR arrestin ag inactive, DRV1 agonist 80* and PTAP-TSG101 blk inactive.
COc1ccc2cc(C=O)ccc2c1 was read as GALC G270D act inactive and DRV1 agonist -1.
Screening COc1ccc(Cn2c(C(=O)O)c(CNCCc3ccco3)c3ccc(C)cc32)cc1 returned GALC G270D act inactive, B2AR arrestin ag inactive, DRV1 agonist 104* and PTAP-TSG101 blk inactive.
CCN1CCN(CCCNC(=O)CS(=O)(=O)Cc2nc(-c3ccccc3C)oc2C)CC1 was read as GALC G270D act inactive, B2AR arrestin ag inactive, DRV1 agonist 0 and PTAP-TSG101 blk inactive.
`Cc1ccccc1-c1nc2cc(NC(=O)Cc3ccc(Cl)cc3)ccc2o1` gave GALC G270D act inactive, B2AR arrestin ag inactive, DRV1 agonist 118* and PTAP-TSG101 blk inactive.
`Cc1ccc(-n2ncc3c(N4CCN(CCO)CC4)ncnc32)cc1Cl` gave GALC G270D act inactive, B2AR arrestin ag inactive, DRV1 agonist 65* and PTAP-TSG101 blk inactive.
For COc1cccc(CNCCSc2nnnn2C)c1OCc1ccc(Cl)cc1Cl the results were GALC G270D act inactive, B2AR arrestin ag inactive, DRV1 agonist inconclusive and PTAP-TSG101 blk inactive.
For CC[C@@]1(O)C(=O)OCc2c1cc1n(c2=O)Cc2c-1nc1ccccc1c2/C=N/OC(C)(C)C the results were GALC G270D act inactive and DRV1 agonist 17.
Cc1nc2n(c(=O)c1CCN1CCC(c3noc4cc(F)ccc34)CC1)CCCC2O (centres undefined) was read as DRV1 agonist -3.
Screening Cc1ccc(CN2COc3ccc4c(C)cc(=O)oc4c3C2)cc1 returned GALC G270D act 25µM*, B2AR arrestin ag inactive, DRV1 agonist 5 and PTAP-TSG101 blk inactive.
For Cc1cc(O)c(C(C)C)cc1Cl the results were GALC G270D act inactive and DRV1 agonist 86*.
Clc1ccc(-c2noc3ncnc(N4CCCCC4)c23)cc1 was read as GALC G270D act inactive, B2AR arrestin ag inactive, DRV1 agonist 83* and PTAP-TSG101 blk inactive.
CCOc1cc(CNCCSc2nnnn2C)cc(Cl)c1OCc1ccc(Cl)cc1 was read as GALC G270D act inactive, B2AR arrestin ag inactive, DRV1 agonist 26 and PTAP-TSG101 blk inactive.
Screening Cc1ccc(-n2ncc3c(N4CCN(Cc5ccccc5)CC4)ncnc32)cc1C returned GALC G270D act inactive, B2AR arrestin ag inactive, DRV1 agonist 75* and PTAP-TSG101 blk inactive.
